Measured values: PubChem BioAssay (NCI)
The panel holds about 79,000 compounds, 15% with a hit somewhere; the sample as a whole holds those more often. Active and inactive are the calls of the source. No stated cut-off is given here; in the data, active means growth inhibition above about 70%; inactive means the rest.

Experiments:
[1] = NCI Yeast Anticancer Drug Screen. Data for the rad52 strain (AID 147);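 further: 0% = growth of vehicle-treated control cultures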; details: S. cerevisiae rad52 mutant growth inhibition, stronger effect = higher value
Procedure, shortened: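 Inhibition of yeast growth, referenced to vehicle controls, was the measured output for a strain with defective DNA damage repair.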

[2] = NCI Yeast Anticancer Drug Screen. Data for the wt1 strain (AID 149);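 further: 0% = growth of vehicle-treated wt1 cultures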; details: S. cerevisiae wt1 strain (SPY 50644) growth inhibition, stronger effect = higher value
Procedure, shortened: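 wt1 yeast, compound-treated; % growth inhibition vs vehicle control.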

[3] = NCI Yeast Anticancer Drug Screen. Data for the rad50EPP+ strain (AID 151);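 further: 0% = growth of vehicle-treated control cultures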; details: S. cerevisiae rad50 mutant strain, stronger effect = higher value
Procedure, shortened: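 Genetically defined yeast (rad50EPP+, DNA damage repair alteration) is grown with compound, and inhibition of growth is expressed relative to vehicle-treated controls.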

[4] = NCI Yeast Anticancer Drug Screen. Data for the rad50 strain (AID 155);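 further: 0% = growth of vehicle-only cultures of the same strain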; details: S. cerevisiae rad50 strain growth inhibition, stronger effect = higher value
Procedure, shortened: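 Genetically altered yeast (DNA repair pathway); compound treatment; growth inhibition vs vehicle ctrl.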

[5] = NCI Yeast Anticancer Drug Screen. Data for the mec2-1 strain (AID 157); details: S. cerevisiae mec2-1 strain, stronger effect = higher value
Procedure, shortened: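 Each compound was tested on mec2-1 yeast, a strain altered in DNA damage repair or cell cycle control. Growth inhibition is reported relative to vehicle.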

[6] = NCI Yeast Anticancer Drug Screen. Data for the rad14 strain (AID 159);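 further: 0% = growth of vehicle-treated control cultures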; details: S. cerevisiae rad14 strain growth inhibition, stronger effect = higher value
Procedure, shortened: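 Test compounds were applied to a repair-deficient yeast strain. Its growth was then compared with that of cultures given vehicle alone, and inhibition was expressed relative to those controls.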

[7] = NCI Yeast Anticancer Drug Screen. Data for the sgs1 mgt1 strain (AID 161);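 further: 0% = growth of cultures given vehicle only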; details: S. cerevisiae sgs1 mgt1 strain, stronger effect = higher value
Procedure, shortened: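 Mutant yeast exposed to compound; growth scored against vehicle-only wells.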

[8] = NCI Yeast Anticancer Drug Screen. Data for the CLN2oe strain (AID 163);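 further: 0% = growth of vehicle-only control cultures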; details: S. cerevisiae CLN2oe strain, stronger effect = higher value
Procedure, shortened: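 First, the altered yeast strain was treated with each compound; second, its growth was measured; finally, inhibition was derived by comparison with vehicle controls.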

[9] = NCI Yeast Anticancer Drug Screen. Data for the cln2 rad14 strain (AID 165);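 further: 0% = growth equal to vehicle treated cultures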; details: S. cerevisiae cln2 rad14 strain, stronger effect = higher value
Procedure, shortened: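 Test compounds were added to cln2 rad14 yeast cultures; inhibition of growth was then determined by comparison with vehicle treatment.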

[10] = NCI Yeast Anticancer Drug Screen. Data for the bub3 strain (AID 167); details: S. cerevisiae bub3 mutant strain, stronger effect = higher value
Procedure, shortened: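 Yeast carrying a defined mutation is treated with each compound, and growth is compared with that of vehicle-exposed cells to give inhibition.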

[11] = NCI Yeast Anticancer Drug Screen. Data for the wt2 strain (AID 169);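 further: 0% = growth of vehicle-treated yeast cultures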; details: S. cerevisiae wt2 strain growth inhibition, stronger effect = higher value
Procedure, shortened: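 The panel's yeast strains carry defined changes in DNA repair or cell cycle genes. Each strain is grown with compound, and growth loss is scored relative to vehicle.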

[12] = NCI Yeast Anticancer Drug Screen. Data for the mlh1 strain (AID 171);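 further: 0% = growth of vehicle-treated control cultures of the same strain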; details: S. cerevisiae mlh1 strain growth inhibition, stronger effect = higher value
Procedure, shortened: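 Inhibition values reflect reduced yeast growth in the presence of compound, referenced to vehicle controls, using a strain chosen for its alteration in DNA repair or cell cycle control.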

[13] = NCI Yeast Anticancer Drug Screen. Data for the sgs1 strain (AID 173);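 further: 0% = growth of vehicle-only control cultures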; details: S. cerevisiae sgs1 mutant, stronger effect = higher value
Procedure, shortened: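 Vehicle-treated cultures served as reference for growth inhibition of a yeast strain altered in DNA damage repair or cell cycle control after compound exposure.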

[14] = NCI Yeast Anticancer Drug Screen. Data for the mlh1 rad18 strain (AID 175); details: S. cerevisiae mlh1 rad18 strain growth inhibition, stronger effect = higher value
Procedure, shortened: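 Inhibition values reflect reduced growth of mutant yeast versus vehicle-treated controls following compound exposure; the mutations affect DNA damage repair.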

[15] = NCI Yeast Anticancer Drug Screen. Data for the rad18 strain (AID 177); details: S. cerevisiae rad18 mutant growth inhibition, stronger effect = higher value
Procedure, shortened: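 Steps: expose repair-mutant yeast to compound; measure growth; express as inhibition relative to vehicle control.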

[16] = NCI Yeast Anticancer Drug Screen. Data for the mgt1 strain (AID 153); details: S. cerevisiae mgt1 mutant growth inhibition, stronger effect = higher value
Procedure, shortened: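 In the mgt1 strain, test compounds were added and growth inhibition was determined relative to vehicle-treated controls.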

[17] = at 5.0 µM (retest, dose inferred, filed as 0.5)
[18] = at 50.0 µM (retest, dose inferred, filed as 5.0)

Measured: growth inhibition

c1ccc2c(c1)sc1cc3ccncc3cc12
active: [1]; at 33.0 µM 94% | [1]; at 100.0 µM 98% | [2]; at 100.0 µM 94% | [3]; at 33.0 µM 94% | [3]; at 100.0 µM 99% | [4]; [17] 93% | [4]; at 33.0 µM 89% | [4]; [18] 94% | [4]; at 50.0 µM 97.7% | [4]; at 100.0 µM 98% | [5]; [18] 96% | [5]; at 50.0 µM 98.2% | [5]; at 100.0 µM 89% | [6]; at 100.0 µM 97% | [7]; [18] 93% | [7]; at 50.0 µM 98.1% | [8]; at 100.0 µM 91% | [9]; [18] 96% | [9]; at 50.0 µM 96.2% | [10]; [18] 95% | [10]; at 50.0 µM 97.3% | [10]; at 100.0 µM 94% | [11]; at 100.0 µM 91% | [12]; at 100.0 µM 95% | [13]; at 100.0 µM 97% | [14]; [18] 94% | [14]; at 50.0 µM 97.4% | [15]; at 100.0 µM 97%
inactive: [1]; at 1.2 µM -2% | [1]; at 3.7 µM 7% | [1]; at 11.0 µM 17% | [2]; at 1.2 µM -7% | [2]; at 3.7 µM -4% | [2]; at 11.0 µM -9% | [2]; at 33.0 µM 17% | [3]; at 1.2 µM 7% | [3]; at 3.7 µM 21% | [3]; at 11.0 µM 63% | [4]; at 1.2 µM -6% | [4]; at 3.7 µM 7% | [4]; at 11.0 µM 29% | [5]; at 1.2 µM 1% | [5]; at 3.7 µM -1% | [5]; [17] 15% | [5]; at 11.0 µM 11% | [5]; at 33.0 µM 8% | [6]; at 1.2 µM 2% | [6]; at 3.7 µM 7% | [6]; at 11.0 µM 16% | [6]; at 33.0 µM 36% | [7]; [17] 12% | [8]; at 1.2 µM -2% | [8]; at 3.7 µM 0% | [8]; at 11.0 µM 7% | [8]; at 33.0 µM 26% | [9]; [17] 16% | [10]; at 1.2 µM -12% | [10]; at 3.7 µM -7% | [10]; [17] -4% | [10]; at 11.0 µM 0% | [10]; at 33.0 µM 19% | [11]; at 1.2 µM -4% | [11]; at 3.7 µM -2% | [11]; at 11.0 µM -3% | [11]; at 33.0 µM 10% | [12]; at 1.2 µM 6% | [12]; at 3.7 µM -6% | [12]; at 11.0 µM -1% | [12]; at 33.0 µM 19% | [13]; at 1.2 µM -2% | [13]; at 3.7 µM -7% | [13]; at 11.0 µM -7% | [13]; at 33.0 µM 34% | [14]; [17] 8% | [15]; at 1.2 µM -3% | [15]; at 3.7 µM -1% | [15]; at 11.0 µM 5% | [15]; at 33.0 µM 22%

Cc1c(C(Cc2ccccc2N(C)C(=O)/C=C\C(=O)O)c2c[nH]c3ccccc23)c2ccccc2n1C (stereo unspecified)
active: [4]; at 50.0 µM 87.8% | [5]; at 50.0 µM 86.8% | [7]; at 50.0 µM 86.9% | [9]; at 50.0 µM 88.1% | [10]; at 50.0 µM 85.5% | [14]; at 50.0 µM 78%
inactive: [1]; at 1.2 µM -5% | [1]; at 3.7 µM 0% | [1]; at 11.0 µM 0% | [1]; at 33.0 µM 7% | [1]; at 100.0 µM 36% | [2]; at 1.2 µM -3% | [2]; at 3.7 µM -6% | [2]; at 11.0 µM -7% | [2]; at 33.0 µM 0% | [2]; at 100.0 µM 40% | [3]; at 1.2 µM -6% | [3]; at 3.7 µM -4% | [3]; at 11.0 µM -6% | [3]; at 33.0 µM -6% | [3]; at 100.0 µM 4% | [16]; at 1.2 µM -3% | [16]; at 3.7 µM -3% | [16]; at 11.0 µM -2% | [16]; at 33.0 µM 5% | [16]; at 100.0 µM 65% | [4]; at 1.2 µM 1% | [4]; at 3.7 µM -2% | [4]; [17] -12% | [4]; at 11.0 µM -9% | [4]; at 33.0 µM 8% | [4]; [18] -12% | [4]; at 100.0 µM 37% | [5]; at 1.2 µM -2% | [5]; at 3.7 µM -4% | [5]; [17] 8% | [5]; at 11.0 µM -5% | [5]; at 33.0 µM 2% | [5]; [18] 8% | [5]; at 100.0 µM 51% | [7]; [17] -16% | [7]; [18] -16% | [8]; at 1.2 µM -11% | [8]; at 3.7 µM -2% | [8]; at 11.0 µM -9% | [8]; at 33.0 µM -4% | [8]; at 100.0 µM 42% | [9]; [17] 38% | [9]; [18] 38% | [10]; at 1.2 µM -9% | [10]; at 3.7 µM -6% | [10]; [17] -6% | [10]; at 11.0 µM 4% | [10]; at 33.0 µM 6% | [10]; [18] -6% | [10]; at 100.0 µM 30% | [12]; at 1.2 µM -7% | [12]; at 3.7 µM -6% | [12]; at 11.0 µM -7% | [12]; at 33.0 µM 4% | [12]; at 100.0 µM 62% | [13]; at 1.2 µM -5% | [13]; at 3.7 µM -4% | [13]; at 11.0 µM -3% | [13]; at 33.0 µM 7% | [13]; at 100.0 µM 46% | [14]; [17] -9% | [14]; [18] -9% | [15]; at 1.2 µM -14% | [15]; at 3.7 µM -14% | [15]; at 11.0 µM -8% | [15]; at 33.0 µM 0% | [15]; at 100.0 µM 42%
